# Source: PubChem BioAssay
# KKLEB cytotox – CF airway cell cytotoxicity counter-screen | KKLEB CF airway cells viability, ATPlite luminescence, overnight; hits give low values; cells stimulated with P. aeruginosa culture filtrate | activity change (cytotoxicity), % at 5 µM | 360,000 compounds, 0.36% hits;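 active = corrected activity change at or below -50% at 5 µM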
# LMP1 NFkB inh – reduces LMP1-driven NF-kappaB luciferase signal | 350,000 compounds, 0.69% hits | LMP1-induced NF-kappaB luciferase reporter cells, luminescence | inhibition, % at 12.5 µM; in the data active = inhibition above about 41%; inconclusive = no clear call, values can overlap the other calls;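 note: 0% = neutral control wells and 100% = reference inhibitor control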
# Peg3 prom inh – Peg3 promoter activity inhibition | HeLa PEG-Prom luciferase reporter, luminescence, overnight | inhibition, % at 20 µM | 360,000 compounds, 1.7% hits;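 active = inhibition of at least 50% at 20 µM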
# HIF-2a inh – inhibitors of HIF-2a; inhibition, % at 18.8 µM; 360,000 compounds, 0.72% hits; 786-0 RCC cells HIF-2a reporter, luciferase luminescence, overnight;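 active = inhibition of the luminescence signal of 40% or more relative to plate controls, in a single-dose primary screen at 18.75 µM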
# CF NFkB inh – inhibitors of cystic fibrosis induced NF-kB | KKLEB NF-kB-GFP reporter, PAF-induced, GFP fluorescence overnight | inhibition, % at 5 µM | 360,000 compounds, 0.86% hits | AID 588850;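 active = at least 50% inhibition at 5 µM, scaled per plate between neutral and stimulator controls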;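 note: PAF is a Pseudomonas aeruginosa culture filtrate used as stimulus; plate controls were PAF-stimulated DMSO wells for no effect and unstimulated DMSO wells for full effect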
# Shn3 3UTR inh – reduces Shn3 3'UTR luciferase signal in osteoblasts; 360,000 compounds, 0.52% hits; inhibition, % at 12.5 µM; Clone20 osteoblast Shn3 3'UTR firefly luciferase, 24 h;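 active = mean inhibition of at least 75% with every replicate also reaching 75%; inconclusive = mean inhibition at least 75% but some replicate below; inactive = mean inhibition below 75%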;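 note: 0% = median of neutral control wells and 100% = pilot-screen positive control compound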
# CF NFkB conf – confirmation of cystic fibrosis induced NF-kB inhibitors. KKLEB CF airway cells, PAF-induced NF-kB-GFP fluorescence, overnight. 1,300 compounds, 64% hits. AID 602472. shares compounds with CF NFkB inh. inhibition, % at 5 µM; in the data active = inhibition above about 40%;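 note: stimulus PAF is a Pseudomonas aeruginosa filtrate and not platelet activating factor; plate controls were DMSO wells with stimulus for no effect and unstimulated DMSO wells for full effect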
# Mdm2 MdmX conf – confirmation of inhibitors of human Mdm2/MdmX interaction, set 2; shares compounds with HIF-2a inh; inhibition, % at 8 µM; AID 504601; SaOS-2 split-luciferase Mdm2/MdmX complementation, luminescence; 740 compounds, 99% hits;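 active = mean inhibition of the luminescence signal across two replicates at or above 26 percent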
# Target sequence (O15151 whole entry, looked up): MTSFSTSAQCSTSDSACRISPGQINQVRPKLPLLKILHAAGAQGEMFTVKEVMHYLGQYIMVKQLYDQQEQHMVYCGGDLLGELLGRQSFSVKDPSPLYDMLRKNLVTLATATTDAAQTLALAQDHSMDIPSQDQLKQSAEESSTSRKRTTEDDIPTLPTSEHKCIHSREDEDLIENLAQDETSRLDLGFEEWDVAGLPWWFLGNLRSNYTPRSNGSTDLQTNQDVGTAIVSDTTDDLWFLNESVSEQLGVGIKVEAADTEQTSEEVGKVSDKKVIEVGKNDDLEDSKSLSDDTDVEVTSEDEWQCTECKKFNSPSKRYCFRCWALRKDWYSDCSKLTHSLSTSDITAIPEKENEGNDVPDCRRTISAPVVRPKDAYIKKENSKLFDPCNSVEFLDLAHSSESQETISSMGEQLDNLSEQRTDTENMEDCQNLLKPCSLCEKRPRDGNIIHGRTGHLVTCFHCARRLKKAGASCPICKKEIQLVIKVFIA
# Target sequence (Q00987 whole entry, looked up): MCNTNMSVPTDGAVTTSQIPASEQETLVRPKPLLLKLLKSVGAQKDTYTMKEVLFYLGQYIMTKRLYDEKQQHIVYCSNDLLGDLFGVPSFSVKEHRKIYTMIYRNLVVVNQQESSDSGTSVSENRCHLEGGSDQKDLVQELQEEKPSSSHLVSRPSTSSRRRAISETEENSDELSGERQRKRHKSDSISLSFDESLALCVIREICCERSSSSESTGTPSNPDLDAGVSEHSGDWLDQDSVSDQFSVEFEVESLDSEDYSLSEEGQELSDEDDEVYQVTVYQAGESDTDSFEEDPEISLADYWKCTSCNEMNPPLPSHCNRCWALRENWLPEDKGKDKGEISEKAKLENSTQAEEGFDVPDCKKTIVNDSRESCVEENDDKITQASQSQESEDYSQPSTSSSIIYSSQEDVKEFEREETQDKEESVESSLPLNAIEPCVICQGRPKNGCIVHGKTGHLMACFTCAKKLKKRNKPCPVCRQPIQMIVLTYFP
# HIF-2a conf – confirmation of HIF-2a inhibitors; shares compounds with HIF-2a inh; 786-0 RCC cells, HIF-2a luciferase reporter luminescence, overnight; inhibition, % at 18.8 µM; 1,800 compounds, 56% hits; AID 651580;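 active = mean inhibition across four replicates of at least 40 percent at the single tested concentration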
# HIF-1a cs – counter-screen for HIF-2a inhibitors: HIF-1a inhibition in MiaPaCa-2 cells; MiaPaCa-2 HIF-1a luciferase reporter, desferoxamine, overnight; shares compounds with HIF-2a inh; inhibition, % at 18.8 µM; 1,800 compounds, 72% hits; AID 651589;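 active = mean inhibition of the reporter signal across four replicates at the single tested dose of 50% or more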
# Active calls of the source: *; ? = inconclusive; . = no result shown. Sampled rows, rich in hits. Any-hit rate of the full collection: about 2.9%.
SMILES,KKLEB cytotox,LMP1 NFkB inh,Peg3 prom inh,HIF-2a inh,CF NFkB inh,Shn3 3UTR inh,HIF-2a conf,HIF-1a cs,others
O=Cc1cn(Cc2cccc([N+](=O)[O-])c2)c2ccccc12,-40,89*,101*,46*,38,34,63*,-8,
COc1ccc(-n2c(O)c(C(C)=NCCCn3ccnc3)c(=O)[nH]c2=O)cc1,15,14,-3,18,24,-3,.,.,
CCN(CC)CCNC(=O)c1c(O)c2ccccc2n(Cc2ccccc2)c1=O,-9,-7,-3,9,9,-24,.,.,
CNC(C)Cc1ccccc1Sc1ccc(O)cc1 (stereo not drawn),-2,-23,9,50*,-1,14,0,49,
CC12CC(=O)C3C(CCC4CC(=O)C=CC43C)C1CCC2=O (stereo not drawn),19,11,1,23,66*,8,.,.,CF NFkB conf=5
COc1ccc(OC)c(-n2c(O)c(C=NCCN3CCNCC3)c(=O)[nH]c2=S)c1,-8,-1,-16,10,5,-9,.,.,
CC1=CC2OC3CC4OC(=O)C=CC=CC(=O)OCCC(C)C(O)C(=O)OCC2(CC1O)C4(C)C31CO1 (stereo not drawn),-44,85*,101*,75*,84*,89*,72*,103*,
C[C@@H]1CN([C@H](C)CO)C(=O)CCCn2nncc2CO[C@H]1CN(C)C(=O)Oc1cccc2ccccc12,-6,-2,2,10,-25,2,.,.,
Cc1cc(C)c(C)c(C(O)(C(=O)O)c2ccccc2)c1C (stereo not drawn),-8,-6,-9,5,-10,-29,.,.,
CCCCCCCSc1cc(OC)c(CCNC)cc1OC,-22,-66,112*,44*,29,94*,9,106*,
C[CH2][Hg][S]c1ccccc1C(=O)O,-89*,-13,94*,97*,86*,98*,.,.,Mdm2 MdmX conf=102*
CC1N=C(c2ccccc2Cl)c2cc(Br)ccc2NC1=O (stereo not drawn),-3,-1,11,17,1,19,.,.,
CC(=O)c1c(C)n(C2CCCCC2)c2ccc(O)cc12,-14,70*,20,20,96*,14,.,.,CF NFkB conf=100*;Mdm2 MdmX conf=85*
C=C1C(C)C2C(Cc3ccccc3)NC(=O)C23OC(=O)/C=C/C(O)CCCC(C)C/C=C/C3C1O (stereo not drawn),-29,0,58*,-5,76*,65,.,.,CF NFkB conf=97*
COc1cccc(NP(=O)(Oc2ccc(Cl)cc2)Oc2ccc(Cl)cc2)c1,-5,1,-27,13,-4,10,.,.,
CC(C)[C@H]1C(=O)O[C@H](C(C)C)C(=O)N(C)[C@@H](C(C)C)C(=O)O[C@H](C(C)C)C(=O)N(C)[C@@H](C(C)C)C(=O)O[C@H](C(C)C)C(=O)N1C,1,56*,33,-63,33,90*,.,.,Mdm2 MdmX conf=94*
Cc1c(C(=O)c2cccc3ccccc23)c2cccc3c2n1[C@H](CN1CCOCC1)CO3,-7,14,79*,70*,55*,14,46*,79*,CF NFkB conf=64*
COC(=O)C(Cc1ccc(N(CCCl)CCCl)cc1)N=Cc1ccccc1O (stereo not drawn),-48,73*,97*,72*,75*,54,-5,100*,Mdm2 MdmX conf=103*
S=C1NCCN1,23,8,-19,2,-12,?,.,.,
Oc1ccc(-[n+]2c(-c3ccccc3)cc(-c3ccccc3)cc2-c2ccccc2)cc1,-15,32,86*,-22,40,22,.,.,Mdm2 MdmX conf=102*
COc1ccc2c(c1)[nH]c1c(C)nccc12,6,38,18,38*,57*,27,12,86*,CF NFkB conf=83*
COC(=O)C12OCC34C(CC5C(C)=C(O)C(=O)CC5(C)C3C(O)C1O)OC(=O)C(OC(=O)/C=C(\C)C(C)C)C24 (stereo not drawn),-52*,95*,103*,75*,96*,99*,69*,106*,
CCCCn1nnnc1C(CCc1ccccc1)N1CCC(n2c(=O)[nH]c3ccccc32)CC1 (stereo not drawn),-9,.,82*,-16,88*,18,.,.,CF NFkB conf=74*
COc1cc(O)cc2c1cc([N+](=O)[O-])c1c(C(=O)O)cc3c(c12)OCO3,0,1,5,17,-12,10,.,.,
N#CC1c2ccccc2-n2nncc2CN1S(=O)(=O)c1cc(Cl)cc(Cl)c1 (stereo not drawn),8,-2,-3,0,-29,-8,.,.,
SMILES,KKLEB cytotox,LMP1 NFkB inh,Peg3 prom inh,HIF-2a inh,CF NFkB inh,Shn3 3UTR inh,HIF-2a conf,HIF-1a cs,others
COc1ccc(NS(=O)(=O)c2ccc(OCC(=O)N3CCN(C)CC3)cc2)cc1Cl,-1,7,4,7,-1,-6,.,.,
Nc1cc(Cl)c2nonc2c1[N+](=O)[O-],-76*,0,107*,94*,76*,95*,97*,103*,
Clc1ccccc1CN1CCN(c2cccc3[nH]ccc23)CC1,4,5,17,4,5,16,.,.,
COc1ccc2nc(-c3ccc(CN4CCC(n5c(=O)[nH]c6ccccc65)CC4)cc3)c(-c3ccccc3)nc2c1,.,.,.,-66,.,.,.,.,
C[C@H]1CCC/C=C/[C@@H]2C[C@H](O)C[C@H]2[C@H](O)/C=C/C(=O)O1,17,-119,43,60*,76*,97*,43*,75*,Mdm2 MdmX conf=96*
COc1ccc(C)cc1NC(=O)N1CCC2(CC1)OCCO2,8,8,7,22,-15,-1,.,.,
O=[N+]([O-])c1cccc(NP(=O)(Oc2ccccc2)Oc2ccccc2)c1,4,4,43,42*,-7,16,43*,47,
O=C(c1ccc(CS(=O)(=O)c2ccccc2)o1)N1CCC2(CC1)OCCO2,1,-2,9,5,15,-10,.,.,
O=C(c1ccc(Cl)cc1)C1CCCN(Cc2cccc3cccnc23)C1 (stereo not drawn),-2,-1,17,19,25,-2,.,.,
C[C@H]1CCCC(=O)CCC/C=C/c2cc(O)cc(O)c2C(=O)O1,10,16,18,21,51*,10,.,.,CF NFkB conf=58*
CCOP(=O)(OCC)OCC,-1,-7,-10,3,-12,3,.,.,
CCn1c(P(C)(=O)O)nc2cc(NC(=O)c3ccccc3F)ccc21,-17,-1,13,16,13,-72,.,.,
